The text below walks through data of PubChem BioAssay (NCATS).

SMILES strings stand for the structures. Records with an inconclusive call do not appear. Values without a mark were called inactive. The source made the active and inactive calls. The call rests on the fitted dose curve; in most records, active means well fitted inhibition curve with a large enough effect; inconclusive means small, poorly fitted or top-dose-only effect; inactive means no such curve, though single readings can be large or run the other way.
Potency means the concentration at half of the fitted maximal effect.

This experiment can be described thus: Confirmatory screen NINDS Rhodamine qHTS for Zika virus inhibitors (AID 1347161). Further: nearly all actives have a fitted effect of over 60% in size. Conditions: purified enzyme assay, Rhodamine110 substrate fluorescence, 15 min; series mostly up to 114 µM; activity change, negative = inhibition: at the top concentration. The source says: Avindra Nath, Ph.D., National Institute of Neurological Disorders and Stroke (NINDS), Bethesda, MD
Radhakrishnan Padmanabhan, Ph.D., Georgetown University (GU), Washington D.C.
Zika Virus causes congenital defects, including microcephaly and is associated with Guillain-Barre syndrome, eningoencephalitis and myelitis in infected adult. […] Using a target-based approach, we hope to establish a screening paradigm to uncover novel, cell-active NS2B-NS3 protease (Zika Virus) specific inhibitors from NCATS' collection of small molecules using qHTS.
Four assay panel was created to identify potential Zika Virus inhibitors. Namely, (1) GU unlinked NS2B-NS3 AMC tagged protease qHTS, (2) GU unlinked NS2B-NS3 Rhodamine tagged protease qHTS, (3) NINDS linked NS2B-NS3 AMC tagged protease qHTS, (4) NINDS linked NS2B-NS3 Rhodamine tagged protease qHTS. Active compounds were re-acquired and re-screened to confirm inhibition. Inhibitors were further screened against various confirmatory and counterscreens in dose response format.
Early Translation Branch (ETB)
National Center for Advancing Translational Sciences (NCATS), Rockville, MD
National Institute of Health (NIH), Bethesda, Maryland
For the linked assay, Nath lab (NINDS) provided the purified linked NS2B-NS3 protease which is consists of hydrophilic domain of NS2B linked to the NS3 protease domain by a flexible (-[…]-) linker. Control compound aprotinin is obtained from Thermo Scientific (#78432; Waltham, Massachusetts). Rhodamine110 substrate ([N-Cbz]-Nle-Lys-Arg-Arg-Rhod110-Arg-Arg-Lys-Nle-[N-Cbz]) was purchased from either Genscript or Bachem.
1536-well Protease (Rhodamine110 Substrate) Assay:
Briefly, 3 microL of enzyme (25 nM final concentration), in assay buffer (10 mM Tris-HCl pH 8.0 with 0.01% Tween 20) were dispensed into a 1,536-well solid-bottom black plate (Greiner Bio One, Monroe, NC). Twenty-three nL of compounds (final concentration range 7.28 nM to 114 microM) or control Aprotinin (final concentration range 3.47 nM to 114 microM) were transferred via Wako Pin-tool (Wako Automation, Richmond, VA). Samples were incubated (room temperature, protected from light) for 15 minutes followed by a 1 microL Rhodamine110 substrate addition (1.5 microM final concentration). Plates were then immediately read on a ViewLux High-throughput CCD imager (PerkinElmer, Waltham, MA) equipped with FITC fluorescence optics (480(20) nm excitation, 540(25) nm emission), then incubated (room temperature, protected from light) for 15 minutes (~15% conversion). The change in fluorescence intensity over the 15-minute reaction period was normalized against no-inhibitor and no-enzyme controls and the resulting percent inhibition data were fitted to a 4-parameter Hill equation. Aprotinin was used as intraplate control.
In general terms: In qHTS, concentration-response curves come from the screen itself.
`O=C(OCC#CCSc1nnc(-c2cccc3ccccc23)o1)c1ccc(OC(F)(F)F)cc1`: the “activity change, negative = inhibition” value was -7.23%.
`O=c1c(O)c(Br)ccc2c(Br)c(O)c(O)c(O)c12`: the Potency was 7.94 µM (active).
With `O=C(OCC#CCSc1nnc(-c2cccc3ccccc23)o1)c1ccc(F)c(F)c1`, the “activity change, negative = inhibition” value was 9.74%.
Take `CC(C)(O)c1ccccc1CC[C@H](SCC1(CC(=O)O)CC1)c1cccc(/C=C/c2ccc3ccc(Cl)cc3n2)c1`: the Potency is 22.4 µM (active).
With `CCCCc1nn(-c2ccccc2C(F)(F)F)c(=O)n1Cc1ccc(-c2ccccc2S(=O)(=O)NC(=O)c2sccc2C)cc1`, the Potency was 4.41 µM (active).
Regarding `O=c1c(O)cc(C2Oc3cc(O)cc(O)c3CC2O)cc2c(C3Oc4cc(O)cc(O)c4CC3O)cc(O)c(O)c12` (stereo not given), the Potency was 20 µM (active).
Consider `O=S(=O)(Nc1ccc(O)c(NS(=O)(=O)c2ccccc2)c1)c1ccccc1`, for which the “activity change, negative = inhibition” value was -8.5%.
For `N#C/C(=C\c1ccc(-c2cc(Cl)ccc2Cl)o1)C(=O)Nc1ccccc1C(=O)O`, the Potency was 6.31 µM (active).
Take `CC(C)OC(=O)c1ccc(NC(=O)CSc2nc(-c3cccs3)cc(C(F)(F)F)n2)cc1`: the “activity change, negative = inhibition” value is -11.1%.
Regarding `CC1CCN(C(c2ccc(F)cc2)c2ccc(C(C)C(=O)O)cc2-c2ccc(C(F)(F)F)cc2)CC1` (stereo not given), the Potency is 3.12 µM (active).
Regarding `CCOC(=O)c1ccc(Nc2nc3ccccc3nc2NS(=O)(=O)c2ccc(Cl)cc2)cc1`, the Potency is 3.55 µM (active).
Turning to `O=C(O)c1ccc(NC(=O)c2cn(-c3ccccc3)nc2-c2ccc(Br)cc2)cc1`, the Potency was 6.31 µM (active).
Turning to `Nc1c(N=Nc2ccc([N+](=O)[O-])cc2)c(S(=O)(=O)O)cc2cc(S(=O)(=O)O)c(/C=C/c3ccccc3)c(O)c12`, the Potency is 2.82 µM (active).
On to `Cc1c(Cl)cccc1NS(=O)(=O)c1ccc(NS(=O)(=O)c2ccc3c(c2)OCCO3)cc1`, for which the Potency is 25.1 µM (active).
Still for that read-out and setting: as for `Cc1ccc(NC(=O)c2ccc3c(O)c(S(=O)(=O)c4ccccc4)c(=O)[nH]c3c2)cc1Cl`, the figure is 6.31 µM (active).
Consider `O=C(Nc1cccc(C(=O)OCc2cc(=O)n3nc(C4CC4)sc3n2)c1)c1cccc(F)c1`, for which the Potency is 25.1 µM (active).
In the case of `Cc1ccc2nc(-c3ccc(N=Nc4cc(S(=O)(=O)O)c5ccccc5c4O)cc3)sc2c1S(=O)(=O)O`, the Potency was 2.82 µM (active).
As for `Cc1csc2nc(COC(=O)c3ccccc3NC(=O)c3ccc(C(C)(C)C)cc3)cc(=O)n12`, the “activity change, negative = inhibition” value is -14.5%.
Take `Clc1ccc(-c2nn3c(COc4cc(Cl)c(OCc5nnc6sc(-c7ccc(Cl)cc7)nn56)cc4Cl)nnc3s2)cc1`: the Potency was 6.31 µM (active).
Consider `O=C(O)Cn1nnc(-c2ccc(OCc3cccc(C(F)(F)F)c3)cc2)n1`, for which the Potency is 8.91 µM (active).
As to `COC(=O)c1ccc(C(=O)Nc2ccc(-c3nc4cc(NC(=O)c5ccc(C(=O)OC)cc5)ccc4o3)cc2)cc1`, the “activity change, negative = inhibition” value was 2.91%.
As to `O=C(Nc1ccccc1)c1ccc2c(O)c(S(=O)(=O)c3ccc(Cl)cc3)c(=O)[nH]c2c1`, the Potency is 14.1 µM (active).
As to `Cc1ccn(-c2cc(Cl)ccc2[C@@H](Oc2cc(-c3ccc(C[C@H](N)C(=O)O)cc3)nc(N)n2)C(F)(F)F)n1`, the Potency is 24.8 µM (active).
Consider `CCS(=O)(=O)c1cccc(C(=O)Nc2ccc(-c3nc4ccccc4s3)c(O)c2)c1`, for which the Potency was 15.8 µM (active).
Turning to `O=C(Nc1ccccc1C(F)(F)F)c1ccc2oc(=O)c(S(=O)(=O)c3ccc(F)cc3)cc2c1`, the “activity change, negative = inhibition” value was -15.1%.
Still for that read-out and setting: as for `CCOC(=O)c1ccc(CN(Cc2ccc(F)cc2)S(=O)(=O)c2cc(C(=O)Nc3cccc(C(F)(F)F)c3)ccc2F)cc1`, the figure is -5.39%; as for `CCOC(=O)c1ccc(NC(=O)c2nc(SCc3ccc(F)cc3)ncc2Cl)cc1`, 0.294%.
`Clc1nc2n[nH]nc2nc1Cl`: the Potency was 5.62 µM (active).
For the compound `O=S(=O)(Nc1ccc(Cl)cc1)c1ccc(NS(=O)(=O)c2ccc3c(c2)OCCO3)cc1`, the Potency is 35.5 µM (active).
Same read-out and setting: to `Cc1c(C2(c3cc(C(C)C)c(O)c(Br)c3C)OS(=O)(=O)c3ccccc32)cc(C(C)C)c(O)c1Br` belongs 5.62 µM (active).
As to `Cc1cc(=O)c2c(O)c3c(O)cc(O)c4c5c(O)cc(O)c6c(O)c7c(=O)cc(C)c8c1c2c(c34)c(c65)c78`, the “activity change, negative = inhibition” value was 5.74%.
Take `O=C(OCC#CCSc1nnc(-c2cccc3ccccc23)o1)c1ccc(Cl)c(C(F)(F)F)c1`: the “activity change, negative = inhibition” value was -3.71%.
Still for that read-out and setting: to `CC(C)c1nn2c(=O)cc(COC(=O)c3cccc(NC(=O)c4ccccc4F)c3)nc2s1` belongs -8.4%.
For `O=C(O)c1cc(NCc2cc(O)ccc2O)ccc1O`, the Potency is 12.4 µM (active).
As to `O=c1c(-c2cc(O)c(O)c(O)c2)coc2cc(O)c(O)c(O)c12`, the Potency is 12.6 µM (active).
Turning to `CN(CC(=O)N(Cc1ccc(C2CCCCC2)cc1)c1ccc(C(=O)O)cc1)S(=O)(=O)c1c(F)c(F)c(F)c(F)c1F`, the Potency was 2.78 µM (active).
Take `O=c1cc(-c2cc(O)c(O)c(O)c2)oc2cc(O)cc(O)c12`: the Potency was 31.6 µM (active).
Regarding `Nc1cc(N)c(N=Nc2ccc(S(=O)(=O)Nc3nccs3)cc2)cc1N=Nc1ccc(S(=O)(=O)Nc2nccs2)cc1`, the Potency is 3.55 µM (active).
For `O=C(Nc1ccc(C(=O)OCc2cc(=O)n3c4c(sc3n2)CCCC4)cc1)c1ccccc1`, the “activity change, negative = inhibition” value was -14.8%.
As to `CCOC(=O)c1cccc(NC(=O)CSc2ncc3c(n2)-c2ccc(Cl)cc2N(Cc2ccccc2)S3(=O)=O)c1`, the Potency is 44.7 µM (active).
